These results are taken from ChEMBL document CHEMBL3433997, “St. Jude Leishmania screening dataset” (2016).

Holding throughout (format): functional
Assay [1] concerns the target Solute carrier family 2, facilitated glucose transporter member 1 (Homo sapiens) (UniProt P11166). In words: ST_JUDE_LEISH: Cytotoxicity at 2uM final concentration against transgenic Leishmania Mexicana promastigotes LmGLUT1 that are glucose transport deficient and complemented with the human glucose transporter GLUT1. Activity is measured by DNA content using SYBR green in vitro.

Assay [2] concerns the target Hexose transporter 1 (Plasmodium falciparum) (UniProt O97467). In words: ST_JUDE_LEISH: Cytotoxicity at 2uM final concentration against transgenic Leishmania Mexicana promastigotes LmPfHT that are glucose transport deficient and complemented with the Plasmodium falciparum hexose transporter. Activity is measured by DNA content using SYBR green in vitro.
Assay [3] addresses Glucose transporter (Leishmania mexicana) (UniProt O61059). In words: ST_JUDE_LEISH: Cytotoxicity at 2uM final concentration against transgenic Leishmania Mexicana promastigotes LmGT2 that are glucose transport deficient and complemented with the L. Mexicana glucose transporter 2. Activity is measured by DNA content using SYBR green in vitro.

The structures appear in SMILES notation.

Chain of Solute carrier family 2, facilitated glucose transporter member 1 (Homo sapiens) (P11166 whole entry): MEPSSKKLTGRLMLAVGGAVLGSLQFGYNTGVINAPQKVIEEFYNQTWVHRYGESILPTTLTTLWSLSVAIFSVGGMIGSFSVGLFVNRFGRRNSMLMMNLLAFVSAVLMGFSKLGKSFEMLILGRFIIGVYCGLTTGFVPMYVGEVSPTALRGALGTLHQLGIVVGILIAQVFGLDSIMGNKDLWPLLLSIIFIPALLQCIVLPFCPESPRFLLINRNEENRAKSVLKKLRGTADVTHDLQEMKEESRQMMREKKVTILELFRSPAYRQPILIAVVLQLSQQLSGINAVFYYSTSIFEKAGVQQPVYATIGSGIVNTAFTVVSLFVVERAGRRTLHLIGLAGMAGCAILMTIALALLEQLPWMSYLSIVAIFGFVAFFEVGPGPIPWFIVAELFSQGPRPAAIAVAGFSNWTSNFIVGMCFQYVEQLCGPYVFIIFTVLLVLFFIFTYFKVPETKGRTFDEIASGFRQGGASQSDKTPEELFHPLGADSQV

Regarding `O=c1[nH]nc(-c2ccc(N3CCCC3)c([N+](=O)[O-])c2)c2ccccc12`, the inhibition (in general, the drop in the measured response relative to a control, in per cent) in assay [1] is 2.71%; in assay [2], 3.31%; in assay [3], 4.21%.
For `COc1cc(F)c2nccc([C@@H](O)CN3CCC(NC(=O)OCc4ccccc4)C(F)C3)c2c1` (some centres undefined), the inhibition in assay [1] is 11.6%; in assay [2] it was 16.3%; in assay [3], 3.75%.
Turning to `CCCCNC(=O)[C@H](Cc1ccccc1)NC(=O)c1ccc(O)c(-c2ccc(Cl)c(Cl)c2)c1`, the inhibition in assay [1] was 6.46%; in assay [2] it was 2.06%; in assay [3] it was 3.71%.
For `COc1ccc(C2C(C(=O)Nc3ccc(C)cc3Br)c3ccccc3C(=O)N2C)cc1` (centres undefined) the same measures were 3.32%, 2.08% and 0.83%.
In the case of `O=C(C1CCCCC1)N1CCOC(CCN2CCC(c3ccccc3)CC2)(c2ccc(Cl)c(Cl)c2)C1` (centres undefined), the inhibition in assay [1] amounted to 15.2%; in assay [2], 16.1%; in assay [3] it was 13.5%.
On to `COc1ccc2nccc(N3CCN(CCNCc4ccc5c(n4)NC(=O)CS5)CC3)c2n1`, for which the inhibition was found to be 0.43% in assay [1], 1.14% in assay [2] and 0.07% in assay [3].
For `CC(C)C[C@H](NC(=O)c1cc2ccccc2s1)C(=O)N[C@H]1CCN(Cc2ccc(I)c(OC3CCN(C)C3)c2)C1` (some centres undefined) the same measures were -1.02%, 1.35% and -2.35%.
In the case of `O=C(/C=C/c1ccc(Cl)c(Cl)c1)NCCCCCN1CCC(NC(=O)c2cccc(Cl)c2)CC1`, the inhibition turned out to be 9.72% in assay [1], 10.2% in assay [2] and 7.71% in assay [3].
For `O=[N+]([O-])c1cccc(/C=N/Nc2ccnc3cc(F)ccc23)c1`, the results for the inhibition in assay [1], in assay [2] and in assay [3] were 1.98%, 2.39% and 1.01%, respectively.
`Clc1ccc(OC2CCC(Cn3ccnc3)(c3ccc(Cl)cc3Cl)CC2)c(Cl)c1` (centres undefined): the inhibition is 6.14% in assay [1], 3.28% in assay [2] and -0.14% in assay [3].
In the case of `CNC(=O)CC(=O)NCCc1ccc(Cl)cc1`, the figures for the inhibition in assay [1], in assay [2] and in assay [3] were -0.63%, 1.17% and 0.06%, respectively.
In the case of `CC(=O)NCCNCc1cccc(C(=O)NCc2cccc(C(F)(F)F)c2)c1`, the inhibition in assay [1] was 3.26%; in assay [2], 5.92%; in assay [3], 4.88%.
For `CNCCNCc1ccc(-c2ccc(-c3nc4cccc(C)c4[nH]3)cc2)cc1`, in that order: 5.52%, 4.65% and 4.77%.
As to `COc1cc(C(=O)N2CCN(C(C)C)CC2)ccc1CN(C)CCCCN1CCN(c2cccc(Cl)c2Cl)CC1`, the inhibition in assay [1] is 1.77%; in assay [2], 1.73%; in assay [3], 0.12%.
With `Cc1noc(C)c1-c1cccc(CNCc2ccc(-c3cccc(-c4nc5ccccc5[nH]4)c3)cc2)c1`, the inhibition in assay [1] is -0.68%; in assay [2] it was -1.65%; in assay [3] it was -4.01%.
For `O=C(NCCCCCN1CCC(c2c[nH]c3ccccc23)CC1)Nc1ccc(Br)cc1` the same measures were -0.87%, -1.37% and -0.48%.
For `N#Cc1ccc(N(CCOc2ccc3c(c2)CCC(=O)N3)Cc2ccccc2C(F)(F)F)cc1C(F)(F)F`, the inhibition in assay [1] was 7.14%; in assay [2] it was 4.94%; in assay [3], 5.81%.
Consider `COc1cccc(CNC(=O)c2cccc(-c3ccc(CN4CCC(N5CCCC5)CC4)cc3)n2)c1`, for which the inhibition in assay [1] was 7.47%; in assay [2] it was 5.46%; in assay [3], 8.7%.
For `CCOc1cc(C=NNc2nc(C)cc(-n3nc(C)cc3C)n2)ccc1O` the same measures were 1.32%, -0.22% and 3.45%.
Consider `COc1cccc2sc(N3CCN(C(=O)c4ccc([N+](=O)[O-])o4)CC3)nc12`, for which the inhibition in assay [1] was 2.53%; in assay [2] it was 11.9%; in assay [3] it was 4.81%.
Consider `CC(=O)N(C)c1cccc(C(=O)Nc2ccc(-c3cccc(-c4nc5cc(C(F)(F)F)ccc5[nH]4)c3)cc2)c1`, for which the inhibition in assay [1] amounted to 11.5%; in assay [2] it was 10.1%; in assay [3], 9.62%.
With `O=C(Nc1cccc(-c2cccc(-c3nc4cc(F)ccc4[nH]3)c2)c1)Nc1ccc2c(c1)OCO2`, the inhibition in assay [1] is 1.84%; in assay [2] it was 4.87%; in assay [3] it was -1.13%.
In the case of `CCn1c(-c2nonc2N)nc2c(-c3cccc(NC(=O)NC45CC6CC(CC(C6)C4)C5)c3)ncc(OCCCN)c21`, the results for the inhibition in assay [1], in assay [2] and in assay [3] were 2.53%, 1.83% and 2.53%, respectively.
For `Oc1ccc(Cl)c2c1C(c1ccccc1)=NCC2`, the inhibition was -1.17% in assay [1], -0.25% in assay [2] and 1.69% in assay [3].
`O=C(Cc1c[nH]cn1)Nc1cccc(-c2ccc(-c3nc4ccccc4[nH]3)cc2)c1`: the inhibition in assay [1] was 1.81%; in assay [2], 3.82%; in assay [3], -0.08%.
As to `c1ccc(-c2nc(Nc3ccncc3)sc2-c2ccccc2)cc1`, the inhibition in assay [1] is 4.18%; in assay [2], 4.94%; in assay [3] it was 1.21%.
For `CCCCCCN1CCN(Cc2cccc(NC(=O)c3cc4ccccc4o3)c2)CC1`, the inhibition in assay [1] came to 1.59%; in assay [2], 1.56%; in assay [3], 1.59%.
In the case of `CCc1cc2c3c(N)nc(N)nc3ccc2n1C(CC)CC`, the inhibition was 71.2% in assay [1], 72.7% in assay [2] and 65.2% in assay [3].
Turning to `O=C(/C=C/c1ccc(Cl)c(Cl)c1)N1CCC(CCN2CCc3[nH]c4ccccc4c3C2)CC1`, the values for the inhibition in assay [1], in assay [2] and in assay [3] were 12.4%, 5.55% and 4.33%, respectively.
With `CCCCN(Cc1cccc(C(F)(F)F)c1Cl)c1ccc(C(O)(C(F)(F)F)C(F)(F)F)cc1`, the inhibition in assay [1] came to 7.39%; in assay [2], 6.7%; in assay [3] it was 6.39%.
Turning to `COc1cc(OC)cc(-c2nnc(Sc3ccc(C#N)c([N+](=O)[O-])c3)n2C)c1`, the figures for the inhibition in assay [1], in assay [2] and in assay [3] were 9.51%, 6.92% and 5.47%, respectively.
Consider `Nc1c2c(nc3ccc(NC(=O)c4ccc([N+](=O)[O-])cc4)cc13)CCCC2`, for which the inhibition in assay [1] was -1.93%; in assay [2], -0.82%; in assay [3], -1.11%.
As to `CN(C)CCOc1ccc2c(c1)CN(C)CC2c1ccccc1` (centres undefined), the inhibition worked out at 1.17% in assay [1], 0.33% in assay [2] and 0.03% in assay [3].
